Source: PubChem BioAssay (several laboratories)
UBC13 polyUb: blocks human UBC13 polyubiquitin chain formation. P61088. TR-FRET. 330,000 tested, 0.47% active. inhibition, % at 20 µM; in the data active = inhibition above about 45%, passing the limit was not always enough; inconclusive = no clear call, values can overlap the other calls
SUMO HTRF inh: SUMOylation inhibition; P63279; HTRF SUMOylation assay, SAE1/SAE2 + UBC9, in vitro; inhibition, % at 35 µM; 290,000 tested, 0.36% active; in the data active = inhibition above about 50%, passing the limit was not always enough; inconclusive = no clear call, values can overlap the other calls
GRIN3A LBD mod: modulates the human NR3A ligand-binding domain | NR3A LBD differential scanning fluorimetry, Tm shift; 0% = protein alone, 100% = glycine-bound protein | Tm shift relative to glycine control, % at 25 µM | 340,000 tested, 2.5% active | AID 1259313;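 active = melting temperature shift of at least 10% of the positive control shift, at one fixed dose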
sPLA2-III inh: Blocks human group III sPLA2 activity; Q9NZ20; QFRET BODIPY PC-A2 liposome hydrolysis, fluorescence; inhibition, % at 12.2 µM; 370,000 tested, 0.56% active;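 active = inhibition above mean plus 3 SD of compounds lying within the high and low control bounds, cut at about 19% in these data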
Target sequence (Q9NZ20 whole entry, looked up): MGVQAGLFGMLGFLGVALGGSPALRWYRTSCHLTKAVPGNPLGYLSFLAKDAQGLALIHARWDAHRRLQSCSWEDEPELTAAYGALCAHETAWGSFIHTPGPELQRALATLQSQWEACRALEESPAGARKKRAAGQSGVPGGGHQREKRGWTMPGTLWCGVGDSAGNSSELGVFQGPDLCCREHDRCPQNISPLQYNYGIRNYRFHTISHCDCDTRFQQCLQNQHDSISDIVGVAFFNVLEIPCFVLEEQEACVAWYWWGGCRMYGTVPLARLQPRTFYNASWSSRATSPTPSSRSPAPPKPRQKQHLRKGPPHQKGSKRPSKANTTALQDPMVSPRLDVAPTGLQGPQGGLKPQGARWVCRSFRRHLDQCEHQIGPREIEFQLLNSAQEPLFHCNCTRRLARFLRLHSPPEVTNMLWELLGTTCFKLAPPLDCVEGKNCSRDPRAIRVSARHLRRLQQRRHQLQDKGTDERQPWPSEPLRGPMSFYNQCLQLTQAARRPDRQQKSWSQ
Numbers stand for hits; 0 = inactive; ? = inconclusive; - = no result given. An excerpt weighted towards active compounds, which were near 3.3% of everything screened.

SMILES	UBC13 polyUb	SUMO HTRF inh	GRIN3A LBD mod	sPLA2-III inh
COc1cccc(-c2nc(C(N)=O)c3[nH]c(=O)n(-c4cccc(Cl)c4)c3n2)c1OC	50.0	0	0	0
Clc1ccc2scc(CN3CCCCC3)c2c1	0	0	16	0
CN=C1CC(SC)=C1c1ccc(C)cc1	0	0	19	0
CCCCNC(=O)C1CCCN1C(=O)NCc1ccccc1OC (configuration not stated)	-	-	-	0
Cc1cccc(NC(=O)c2nc[nH]c2C(=O)NC[C@H](C)O)c1	-	-	-	0
COc1ccc2sc(-c3ccccc3OC)c(C#CC(C)(C)O)c2c1	0	-	0	0
CCc1ccc(NC(=O)Nc2cccs2)cc1	0	0	0	0
CCOC(=O)N1CCN(C(=O)C[C@H]2C(=O)N(Cc3ccc(OC)cc3)C3=CCCCC[C@@]32C(=O)OC)CC1	-	-	-	0
CCCCCN1CCCCC(NC(=O)c2ccccc2C)C1=O (configuration not stated)	-	-	-	0
COC(=O)C1CN(Cc2ccc(OC)cc2)CCS(=O)(=O)N1Cc1ccccc1 (configuration not stated)	-	-	-	0
Cc1cccc(NC(=O)CSc2nc3nc4c(cc3c(=O)n2-c2ccccc2)CCCC4)c1	0	0	19	0
CN1/C(=C/C=C/c2n(C)c3cc([N+](=O)[O-])c([N+](=O)[O-])cc3[n+]2C)C(C)(C)c2ccccc21	-	-	-	48
CCC1(C)Cc2c(sc(NC(=S)NC(=O)c3ccccc3)c2C#N)CO1 (configuration not stated)	0	0	22.5	0
O=C(Nc1ccc(Cl)c(Cl)c1)Nc1nc(-c2ccccc2)cs1	0	0	160	0
C#CCNC(=O)C[C@H]1C(=O)N(CCCOC)C2=CCCCC[C@]21C(=O)OC	-	-	-	0
Cc1ccc(C(=O)Oc2coc(CSc3ncccn3)cc2=O)cc1[N+](=O)[O-]	-	-	-	0
CC1=NN2C(=N)/C(=C\c3cc(C)n(-c4ccc(C)cc4)c3C)C(=O)N=C2S1	0	0	22	0
O=C(NCc1ccco1)C1CCCN(c2ncccn2)C1 (configuration not stated)	-	-	-	0
Cc1cccc(C)c1-n1nnnc1C1(C)Cn2nccc2C(=O)N1Cc1ccc(F)cc1 (configuration not stated)	-	-	-	0
COc1cccc(NC(=O)Nc2ccc(C(C)(C)C)cc2)c1	0	0	18	0
CCOc1ccc(NC(=S)Nc2cccc3cnccc23)cc1	0	89	0	0
COc1ccc(NC(=O)c2cc(-c3cc(Cl)ccc3O)n[nH]2)c(OC)c1	0	0	30.8	0
O=C(/C=C\Nc1ccc2c(c1)OCO2)c1ccccn1	0	0	35	0
Nc1nonc1-n1nnc(C(=O)N/N=C/c2cc(Br)ccc2O)c1CNc1ccccc1	0	0	23.3	0
O=C1CC(SC2=NCCS2)C(=O)N1c1ccc(Cl)cc1 (configuration not stated)	0	0	23.7	0
SMILES	UBC13 polyUb	SUMO HTRF inh	GRIN3A LBD mod	sPLA2-III inh
COc1cccc(-c2csc(NC(=O)C3CC3)n2)c1	0	0	20	0
CCc1nnc(SCC(=O)Nc2ccc(NC(C)=O)cc2)n1-n1cccc1	0	-	18	0
CCn1c(C(C)NC(=O)c2cccs2)n[nH]c1=S (configuration not stated)	0	0	10	0
COC(=O)C1CN(C2CCCC2)CCS(=O)(=O)N1Cc1ccc(C)cc1 (configuration not stated)	-	-	-	0
CCC1CCCCN1C(=O)CSc1nc2c([nH]c3ccccc32)c(=O)n1C (configuration not stated)	0	0	16.9	0
Cc1ccc(Cn2c(C(C)Nc3nc(-c4ccc(Cl)c([N+](=O)[O-])c4)cs3)nc3cc(C(F)(F)F)ccc32)cc1 (configuration not stated)	0	-	14	0
C=C(C)[C@@H]1CC2=C(OC)C(CC=C(C)C)(CC=C(C)C)C(=O)C(C(=O)c3ccccc3)=C2O1	-	-	-	0
O=[N+]([O-])c1ccc(Sc2cccc[n+]2[O-])c2nonc12	-	66	0	0
CC1(C)CC(=O)C(C=NCCN2CCN(C(=O)CCl)CC2)=C(O)C1	0	0	0	0
Cc1cc(C)cc(N2C(=O)c3nccnc3C2=O)c1	0	0	14	0
O=[N+]([O-])c1cccc(-c2cc(-c3cc(Br)ccc3O)[nH]n2)c1	0	0	13	0
COc1ccc(Nc2nc(-c3ccc4c(c3)NC(=O)CO4)cs2)cc1	0	0	15.4	0
Cc1ccc(N(C(=O)c2snc(C(N)=O)c2N)C(CC(C)C)C(=O)NC2CCCC2)cc1 (configuration not stated)	0	0	0	0
COc1cccc(-c2ccc(NC(=O)C3CCCN(Cc4ccccn4)C3)cc2)c1 (configuration not stated)	-	-	-	0
CC(C)Cn1c(SCC(=O)N2CCc3ccccc3C2)nc2cc(Cl)ccc2c1=O	0	0	14	0
Cc1cc(N)n(-c2nc3ccccc3s2)n1	0	0	32	0
Cc1ccc(NC(=O)Cn2nnc(C(=O)NCc3ccco3)c2N)cc1	0	0	0	0
O=C(NCC(c1ccccc1)c1ccccc1)[C@H](Cc1c[nH]c2ccccc12)NC1(C(=O)NC2CCCCC2)CCCC1	-	-	-	0
c1cc(Nc2ncnc3sc4c(c23)CCC4)ccn1	0	54	0	0
COc1cc(NC(=O)c2ccc(OC)c([N+](=O)[O-])c2)ccc1NC(=O)c1cccs1	0	0	38	0
CS(=O)(=O)c1ccc(C(=O)Nc2nc(-c3ccco3)c(-c3ccco3)s2)cc1	0	-	19	0
CC(=O)Nc1nc2cc(C(N)=O)ccc2s1	0	-	0	0
Cc1cccc(Nc2ncccc2C(=O)O)c1C	0	0	0	0
O=C(CSc1nc2ccccc2s1)c1ccc(O)cc1O	0	0	30	0
O=C(Nc1cccc(C(=O)Nc2cccc(Br)c2)c1)c1ccccc1	0	0	35	0
SMILES	UBC13 polyUb	SUMO HTRF inh	GRIN3A LBD mod	sPLA2-III inh
COc1cccc(NC(=O)COC(=O)c2c3c(nc4ccccc24)CCC(C)C3)c1 (configuration not stated)	0	0	19	0
COC(=O)[C@]12C[C@H](CC(=O)N3CCN(C(=O)c4ccco4)CC3)C(=O)N(Cc3ccc(Cl)cc3Cl)C1=C[C@H](C(C)(C)C)O[C@@H]2C	-	-	-	0
O=C(Nc1ccc(F)cc1)OCc1cn(Cc2cccc(F)c2)nn1	-	-	-	0
N/C(Cc1ccc([N+](=O)[O-])cc1)=N\OC(=O)c1ccc(Br)cc1	0	0	0	0
CN(CCO)c1ccc2c(c1)Oc1ccccc1CN(Cc1cn(Cc3ccc(F)cc3)nn1)S2(=O)=O	-	-	-	0
COc1ccc(/C=C/C(=O)c2ccc3c(c2)OCCO3)cc1[N+](=O)[O-]	0	0	0	0
COc1ccccc1Nc1nc(-c2ccc3c(c2)NC(=O)CO3)cs1	0	0	31.8	0
O=C(NCC1OCCc2ccccc21)c1ccc(NC(=O)c2ccc(Cl)cc2Cl)cc1 (configuration not stated)	0	0	18	0
O=S(=O)(c1ccc(Cl)cc1)N1CCN(Cc2ccc(O)c3ncccc23)CC1	0	0	0	0
COc1ccc(NC(=S)Nc2ccc3nsnc3c2)cc1	0	0	24	0
O=C(/C=C/c1ccccc1Cl)NCc1ccccc1	0	0	0	0
COC(=O)c1cc2c(c3c4ccccc4n(S(=O)(=O)c4cccc(C)c4)c13)C(=O)N(Cc1ccc(N(C)C)cc1)C2	-	-	-	0
